Laboratory results taken from the supplement of paper PMC4466140.

Molecular target: AgAbp1
Assay: SPOT peptide array binding signal intensity (averaged, normalized) (arbitrary units (background-subtracted, floor 0; scale differs between SH3 domains)); higher = stronger binding of the SH3 domain to the peptide
How it was run: (§1)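 Detection of bound protein relied on anti-GST antibody, an HRP anti-mouse secondary and luminol, with imaging and quantification in Genespotter. The bound protein was GST-fused SH3 domains from four yeast species, incubated at 10 μg/ml overnight at 4°C in TBS-based blocking buffer on cellulose membranes carrying synthetic 15-mer peptides with cysteines replaced by serines. Binding signal is normalized, background-subtracted spot intensity averaged over replicates, in arbitrary units that differ between domains.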

Binder	SPOT peptide array binding signal intensity
LKQRFFLMFPKSIIW	4

Molecular target: AgBbc1
Assay: as above
How it was run: as §1

Binder	SPOT peptide array binding signal intensity
LKQRFFLMFPKSIIW	6

Molecular target: AgBem1-D1
Assay: as above
How it was run: as §1

Binder	SPOT peptide array binding signal intensity
LKQRFFLMFPKSIIW	102

Molecular target: AgBzz1-D1
Assay: as above
How it was run: as §1

Binder	SPOT peptide array binding signal intensity
LKQRFFLMFPKSIIW	49.5

Molecular target: AgBzz1-D2
Assay: as above
How it was run: as §1

Binder	SPOT peptide array binding signal intensity
LKQRFFLMFPKSIIW	44

Molecular target: AgCyk3
Assay: as above
How it was run: as §1

Binder	SPOT peptide array binding signal intensity
LKQRFFLMFPKSIIW	1.5

Molecular target: AgFus1
Assay: as above
How it was run: as §1

Binder	SPOT peptide array binding signal intensity
LKQRFFLMFPKSIIW	742

Molecular target: AgHof1
Assay: as above
How it was run: as §1

Binder	SPOT peptide array binding signal intensity
LKQRFFLMFPKSIIW	81.5

Molecular target: AgHse1
Assay: as above
How it was run: as §1

Binder	SPOT peptide array binding signal intensity
LKQRFFLMFPKSIIW	1020

Molecular target: AgLsb1
Assay: as above
How it was run: as §1

Binder	SPOT peptide array binding signal intensity
LKQRFFLMFPKSIIW	0.5

Molecular target: AgLsb4
Assay: as above
How it was run: as §1

Binder	SPOT peptide array binding signal intensity
LKQRFFLMFPKSIIW	42.5

Molecular target: AgMyo5
Assay: as above
How it was run: as §1

Binder	SPOT peptide array binding signal intensity
LKQRFFLMFPKSIIW	0.5

Molecular target: AgNbp2
Assay: as above
How it was run: as §1

Binder	SPOT peptide array binding signal intensity
LKQRFFLMFPKSIIW	146

Molecular target: AgRvs167
Assay: as above
How it was run: as §1

Binder	SPOT peptide array binding signal intensity
LKQRFFLMFPKSIIW	3.67

Molecular target: AgSho1
Assay: as above
How it was run: as §1

Binder	SPOT peptide array binding signal intensity
LKQRFFLMFPKSIIW	102

Molecular target: AgSla1-D1-D2
Assay: as above
How it was run: as §1

Binder	SPOT peptide array binding signal intensity
LKQRFFLMFPKSIIW	141

Molecular target: AgSla1-D3
Assay: as above
How it was run: as §1

Binder	SPOT peptide array binding signal intensity
LKQRFFLMFPKSIIW	21

Molecular target: CaAbp1-D1
Assay: as above
How it was run: as §1

Binder	SPOT peptide array binding signal intensity
LKQRFFLMFPKSIIW	295

Molecular target: CaAbp1-D2
Assay: as above
How it was run: as §1

Binder	SPOT peptide array binding signal intensity
LKQRFFLMFPKSIIW	65.5

Molecular target: CaBbc1
Assay: as above
How it was run: as §1

Binder	SPOT peptide array binding signal intensity
LKQRFFLMFPKSIIW	17.8

Molecular target: CaBem1-D1
Assay: as above
How it was run: as §1

Binder	SPOT peptide array binding signal intensity
LKQRFFLMFPKSIIW	33.5

Molecular target: CaBzz1-D1
Assay: as above
How it was run: as §1

Binder	SPOT peptide array binding signal intensity
LKQRFFLMFPKSIIW	104

Molecular target: CaBzz1-D2
Assay: as above
How it was run: as §1

Binder	SPOT peptide array binding signal intensity
LKQRFFLMFPKSIIW	48.5

Molecular target: CaCyk3
Assay: as above
How it was run: as §1

Binder	SPOT peptide array binding signal intensity
LKQRFFLMFPKSIIW	5

Molecular target: CaFus1
Assay: as above
How it was run: as §1

Binder	SPOT peptide array binding signal intensity
LKQRFFLMFPKSIIW	4200

Molecular target: CaHof1
Assay: as above
How it was run: as §1

Binder	SPOT peptide array binding signal intensity
LKQRFFLMFPKSIIW	0.5

Molecular target: CaHse1
Assay: as above
How it was run: as §1

Binder	SPOT peptide array binding signal intensity
LKQRFFLMFPKSIIW	121

Molecular target: CaLsb1
Assay: as above
How it was run: as §1

Binder	SPOT peptide array binding signal intensity
LKQRFFLMFPKSIIW	1.5

Molecular target: CaLsb4
Assay: as above
How it was run: as §1

Binder	SPOT peptide array binding signal intensity
LKQRFFLMFPKSIIW	42

Molecular target: CaMyo5
Assay: as above
How it was run: as §1

Binder	SPOT peptide array binding signal intensity
LKQRFFLMFPKSIIW	35

Molecular target: CaNbp2
Assay: as above
How it was run: as §1

Binder	SPOT peptide array binding signal intensity
LKQRFFLMFPKSIIW	676

Molecular target: CaRvs167
Assay: as above
How it was run: as §1

Binder	SPOT peptide array binding signal intensity
LKQRFFLMFPKSIIW	89.2

Molecular target: CaRvs167-3
Assay: as above
How it was run: as §1

Binder	SPOT peptide array binding signal intensity
LKQRFFLMFPKSIIW	520

Molecular target: CaSho1
Assay: as above
How it was run: as §1

Binder	SPOT peptide array binding signal intensity
LKQRFFLMFPKSIIW	484

Molecular target: CaSla1-D1-D2
Assay: as above
How it was run: as §1

Binder	SPOT peptide array binding signal intensity
LKQRFFLMFPKSIIW	84.5

Molecular target: CaSla1-D3
Assay: as above
How it was run: as §1

Binder	SPOT peptide array binding signal intensity
LKQRFFLMFPKSIIW	257

Molecular target: ScAbp1
Assay: as above
How it was run: as §1

Binder	SPOT peptide array binding signal intensity
LKQRFFLMFPKSIIW	48
